Screens as filed in PubChem BioAssay.
JMJD2A Tudor: JMJD2A Tudor domain (human) inhibition; AlphaScreen JMJD2A-Tudor / H3K4me3 peptide binding; Potency, µM (top dose mostly 114 µM), most hits filed as inhibitors; 390,000 tested, 4.4% active; AID 504339; note: nearly all actives have a fitted effect of over 50% in size
L3MBTL1 block: blocks human L3MBTL1; 230,000 tested, 0.66% active; Potency, µM (highest dose often 57.1 µM), usual class: inhibitors; AlphaScreen L3MBTL1–H3K9me1 peptide binding; note: nearly all actives have a fitted effect of over 60% in size
Target sequence (Q9Y468 whole entry, looked up): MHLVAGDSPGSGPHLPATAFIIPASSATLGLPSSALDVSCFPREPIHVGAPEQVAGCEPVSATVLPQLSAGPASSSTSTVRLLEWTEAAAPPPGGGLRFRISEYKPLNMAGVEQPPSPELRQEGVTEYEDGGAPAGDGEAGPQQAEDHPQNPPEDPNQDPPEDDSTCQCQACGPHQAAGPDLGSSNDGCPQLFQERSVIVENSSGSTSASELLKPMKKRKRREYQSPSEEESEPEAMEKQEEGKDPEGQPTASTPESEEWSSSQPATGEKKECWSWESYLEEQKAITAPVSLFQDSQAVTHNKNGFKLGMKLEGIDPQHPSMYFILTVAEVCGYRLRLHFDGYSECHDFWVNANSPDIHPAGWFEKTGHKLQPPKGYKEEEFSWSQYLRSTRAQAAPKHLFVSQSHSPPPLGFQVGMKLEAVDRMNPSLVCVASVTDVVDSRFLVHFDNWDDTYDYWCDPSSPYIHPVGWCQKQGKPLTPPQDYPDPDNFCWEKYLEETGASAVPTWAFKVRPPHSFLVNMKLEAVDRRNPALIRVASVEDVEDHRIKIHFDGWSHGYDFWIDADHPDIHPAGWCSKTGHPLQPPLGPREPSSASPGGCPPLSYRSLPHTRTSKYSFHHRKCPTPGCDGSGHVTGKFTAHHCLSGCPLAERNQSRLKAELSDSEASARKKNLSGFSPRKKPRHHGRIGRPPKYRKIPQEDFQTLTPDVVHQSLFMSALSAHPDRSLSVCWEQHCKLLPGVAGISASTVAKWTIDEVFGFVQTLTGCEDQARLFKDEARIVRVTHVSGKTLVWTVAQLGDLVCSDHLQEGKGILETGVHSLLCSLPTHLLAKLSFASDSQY
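Read-out is AlphaScreen signal from streptavidin donor and nickel chelate acceptor beads (10 ug/mL final each) bridging L3MBTL1 (50 nM) and biotinylated K9-monomethylated H3(1-15) peptide (75 nM), after 30 min compound exposure at room temperature.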
G9a inh: G9a (human) methyltransferase inhibition. G9a H3K9 monomethylation, AlphaScreen, 2 h. Potency, µM (series often up to 102 µM), most hits filed as inhibitors. 350,000 tested, 8.8% active; note: nearly all actives have a fitted effect of over 75% in size
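Methyltransferase reactions run at room temperature for 2 h (20 nM enzyme, 500 nM biotin-H3K9 peptide, 20 uM SAM) after a 15 min compound preincubation; product detected by AlphaScreen beads and anti-H3K9me1 antibody.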
GLS inhibitor: glutaminase GLS (human) inhibition; Potency, µM (series often up to 45.5 µM), usual class: inhibitors; 410,000 tested, 0.21% active; AID 624170; GLS enzymatic activity, qHTS titration
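hKGA in 45 mM KH2PO4 pH 8.2, 0.02% Tween-20 with pin-transferred compounds; 1 mM L-glutamine (stock) plus glutamate oxidase/HRP/Amplex Red coupling added. Fluorescence read initially and after 30 min at RT.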
HP1b binding inh: blocks HP1-beta chromodomain binding to methylated histone tails. P83916. 390,000 tested, 0.56% active. Potency, µM (top dose mostly 114 µM), usual class: inhibitors. AlphaScreen HP1-beta / biotin-H3K9me3 peptide binding. AID 540317; note: nearly all actives have a fitted effect of over 70% in size
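HP1-beta protein (50 nM final) preincubated 30 min at room temperature with biotinylated H3(1-18)K9me3 peptide (50 nM) in PBS pH 7.4, 0.01% Tween-20, then compound added for 30 min. AlphaScreen streptavidin donor/nickel chelate acceptor beads (10 ug/mL final), 30 min dark, luminescence read.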
BAZ2B inh: blocks human BAZ2B; Q9UIF8; AlphaScreen BAZ2B-H3K14Ac peptide displacement; Potency, µM (doses to about 114 µM), actives largely listed as inhibitors; 360,000 tested, 4.4% active; note: nearly all actives have a fitted effect of over 60% in size
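Complex of BAZ2B and biotin-H3K14Ac (50 nM apiece) forms over 30 min at RT, then faces library compounds up to 110 uM for another 30 min; AlphaScreen beads added, 20 min dark incubation, luminescence read.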
Hits are given with their value; i = inactive; ? = inconclusive; nt = no result given; [ ] = remark or other dose. Sampled rows, rich in hits. Any-hit rate of the full collection: about 10%. Calls come from the whole dose curve; as a rule, active = well fitted curve in the direction sought with a large enough effect; inconclusive = small, poorly fitted or top-dose-only effect, or another doubt; inactive = no such curve, though single readings can be large; an effect the other way counts as inactive or inconclusive.

SMILES	JMJD2A Tudor	L3MBTL1 block	G9a inh	GLS inhibitor	HP1b binding inh	BAZ2B inh
CCS(=O)(=O)NCC(c1ccco1)N1CCN(c2ccc(OC)cc2)CC1 (stereo not given)	i	nt	i	i	i	i
CC(NCc1cccc(S(=O)(=O)N(C)C)c1)c1ccc(F)cc1 (stereo not given)	22.4µM	i	nt	i	i	50.1µM
Cc1cc2ccccc2n1CCNC(=O)c1cccs1	?	i	35µM	i	?	?
CCOC(=O)COc1cc(N2C(=O)CSCC2=O)c(Cl)cc1Cl	i	i	i	i	i	i
C#CCOCCOCCOCCNc1nc(N2CCN(C(=O)[C@H](CCCN=C(N)N)n3cc(C(N)[C@@H](C)CC)nn3)CC2)nc(N2CCN(C(=O)[C@H](CC(N)=O)n3cc([C@@H](N)CC(N)=O)nn3)CC2)n1 (stereo not given in full)	22.4µM	i	nt	i	i	nt
COc1ccc(-c2noc(Cn3c(=O)c4ccccc4n(CC(=O)Nc4cccc(OC)c4)c3=O)n2)cc1	i	nt	i	i	i	i
CCCC(=O)NCc1nc2cccnc2n1Cc1ccc(F)cc1	i	nt	i	i	i	i
CCOC(=O)c1c(C)[nH]c(C)c1S(=O)(=O)N1CCC(C(=O)NCc2ccc(C)cc2)CC1	i	nt	i	i	i	i
S=c1nc(-c2ccccc2)n(Cc2ccco2)c2c1CCCC2	nt	i	?	nt	nt	i
CC(=O)c1ccc(NC(=O)CCc2c(C)nn(-c3ccc4nnc(C)n4n3)c2C)cc1	i	nt	i	i	i	i
Cc1cccc(NC(=O)CSC2=NN3CCCC(=O)N=C3S2)c1C	?	i	i	i	i	50µM
O=C(NCc1ccc(Cl)cc1)C(=O)NCC(c1ccc2c(c1)OCO2)N1CCOCC1 (stereo not given)	i	nt	i	i	i	i
COc1cc(NS(=O)(=O)c2ccc(Nc3nc(-c4ccccc4)cs3)cc2)nc(OC)n1	?	i	?	?	i	50µM
COc1cc(C(=O)Oc2c(Sc3ccc(C)cc3)c(C)nn2-c2ccccc2)cc(OC)c1OC	i	nt	14.1µM	i	i	i
CN(C)c1ccc(/C=C(/NC(=O)c2ccccc2)C(=O)N/N=C/c2ccc([N+](=O)[O-])c(O)c2)cc1	45µM	32µM	?	i	?	18µM
O=C1CSC(=S)N1c1ccc(F)cc1	nt	nt	?	nt	nt	i
CCC(=O)Nc1cc(-c2nc3ccccc3s2)c(Cl)cc1Cl	i	nt	i	i	i	?
CN(Cc1ccco1)C(=O)CCc1nc2sc3c(c2c(=O)[nH]1)CCCC3	?	nt	79µM	i	i	?
Cc1ccc(Cl)c(OCCCN(C)Cc2ccccc2)c1	1.1µM	nt	1.8µM	i	45µM	32µM
C=CCCC(=O)Nc1nc(C)c(-c2csc(Nc3cc(OC)ccc3OC)n2)s1	35µM	i	10µM	i	?	50µM
CCSc1ncc(Cl)c(C(=O)Nc2nc3ccc(S(C)(=O)=O)cc3s2)n1	i	nt	i	i	i	i
CC(C)c1ccc(OCc2cc(=O)n3c(-c4ccccc4)csc3n2)cc1	i	nt	i	i	i	i
O=c1c2cc(N3CCOCC3)ccc2[nH]c(=S)n1Cc1ccco1	50µM	?	7.1µM	i	i	?
CCOc1cccc(N2C(=O)CC(NCc3ccc(S(N)(=O)=O)cc3)C2=O)c1 (stereo not given)	i	i	50.1µM	i	i	i
O=C(/C=C\C=C/c1ccc2c(c1)OCO2)N1CCCCC1	nt	nt	i[21.5 µM]	nt	nt	nt
SMILES	JMJD2A Tudor	L3MBTL1 block	G9a inh	GLS inhibitor	HP1b binding inh	BAZ2B inh
COc1ccccc1CCNC(=O)c1ccc(-c2nc(CSc3ccc(C)cc3)c(C)o2)cc1	i	nt	i	i	i	i
CCc1ccccc1NC(=O)C(=O)NCC(c1cccnc1)N1CCc2ccccc21 (stereo not given)	i	nt	i	i	i	i
CC(=O)c1ccc(C(=O)Nc2nnc(-c3ccc(Cl)cc3)o2)cc1	i	nt	i	i	i	?
O=C(NCc1ccc2c(c1)OCO2)c1ccc2c(c1)N(Cc1cccc(Cl)c1)C(=O)c1ccccc1S2=O (stereo not given)	i	nt	i	i	i	i
COc1ccccc1NS(=O)(=O)c1ccc(C(=O)OCC(=O)NCc2ccco2)cc1	i	?	50.1µM	i	i	50.1µM
O=C(Nc1nnc(C2=COCCO2)o1)c1ccc(Cl)cc1	79µM	i	i	i	i	56µM
Cn1c(=O)c2c(-c3ccccc3)n3c4ccccc4nc(-c4ccccc4)c3c2n(C)c1=O	i	nt	i	i	i	i
CCOC(=O)N1CCN(S(=O)(=O)c2ccc(C(=O)Nc3nnc(CSC)o3)cc2)CC1	45µM	i	i	i	i	79µM
O=C(/C=C/c1ccccc1)C1=C(O)C(=O)N(CCO)C1c1ccccc1[N+](=O)[O-] (stereo not given)	?	i	44.7µM	i	i	i
CCN(Cc1ccccc1)c1ccc(/C=N/NS(=O)(=O)c2ccc(C)c([N+](=O)[O-])c2)cc1	?	i	8.9µM	i	?	?
CC(=O)n1nc(-c2ccccc2)nc1NCc1ccc(N(C)C)cc1	35.5µM	i	i	i	?	25.1µM
COc1ccccc1CNS(=O)(=O)N(C)C	50.1µM	i	i	i	i	i
COc1ccc(C(=O)C2CCCN(Cc3ccc4nonc4c3)C2)cc1OC (stereo not given)	i	i	i	i	i	i
Cc1ccc(C(=O)NCCn2cc(SCC(=O)Nc3cc(C)on3)c3ccccc32)cc1	i	nt	i	i	i	i
COc1ccc(Cn2c(=O)c3oc4ccccc4c3n(Cc3ccccc3)c2=O)cc1	i	nt	i	i	i	i
CCN1C(=NCC(C)C)N[C@@H](c2ccccc2)[C@H](C(=O)OC)[C@H]1C	nt	nt	i[12.7 µM]	nt	nt	i
CC1CN(c2nc(N(C)c3ccccc3)nc(N)c2[N+](=O)[O-])CC(C)O1 (stereo not given)	?	nt	i	i	?	i
N#Cc1nc(-c2ccc(Cl)cc2)oc1N1CCCCC1	?	i	?	i	i	40µM
O=C1CCC(=O)N1c1nc2n(n1)C(c1ccccc1)C=C(c1ccc(Br)cc1)N2 (stereo not given)	?	?	25µM	i	i	?
CCN(CC)c1ccc(NC(=O)CN2CCN(c3ccc(F)cc3)CC2)cc1	?	i	8.9µM	i	i	?
O=S(=O)(c1cccc(Cl)c1Cl)N1CCCCC1	i	i	i	i	i	i
Cn1cc(Br)c(C(=O)NC(=S)N2CCN(c3ccccn3)CC2)n1	i	i	39.8µM	i	i	?
O=C(O)C1=C[C@H](c2ccc(F)cc2)C[C@H](OCCCCO)O1	i	nt	i[12.7 µM]	i	i	79.4µM
O=C(NCCc1ccccc1)c1ccc(CSc2nc3cccnc3n2Cc2ccccc2F)cc1	5.62µM	nt	2µM	i	25.1µM	14.1µM
Cc1cc2nc(C)c(=O)n(C)c2cc1C	35µM	i	i	?	i	i
